Source: PubChem BioAssay
The list is not random: actives were taken first. Their share in the collection is about 4.7%.
MPTP inh: permeability transition pore inhibition | isolated mouse mitochondria, Ca2+ swelling absorbance, 30 min | inhibition, % at 10 µM | 1.4% of 360,000 active | AID 602449;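 active = inhibition of 50% or more, scaled per plate between neutral and stimulator controls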;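 also: 0% = DMSO wells given calcium and 100% = 1 mM EGTA wells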
ADAM17 inh: inhibits human ADAM17; 0.83% of 370,000 active; inhibition, % at 6.95 µM; recombinant ADAM17, EDANS/DABCYL FRET peptide cleavage; P78536; AID 720648;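 active = inhibition above the mean of compounds lying between control limits plus 3 SD, set per campaign, cut at about 8.5% in these data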;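 also: 0% = DMSO-only wells as the low control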
rCAG binder: r(CAG) repeat RNA binding; TO-PRO-1 dye displacement fluorescence; inhibition, % at 3 µM; 1.3% of 370,000 active;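 active = inhibition above the plate cutoff, the mean of all test compounds on that plate plus 3 SD, cut at about 35% in these data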;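 also: 0% = DMSO alone and 100% = 100 µM mitoxantrone as full dye displacement; higher means more dye released from RNA so lower well fluorescence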
DSG3 Ab inh: blocks pemphigus antibody binding to human desmoglein-3. AID 588358. P32926. binding (percent of control), % at 10 µM. 0.48% of 310,000 active. DSG3-coupled beads, scFv-anti-DSG3-GFP binding, flow cytometry; active compounds read low;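 active = binding more than 3 SD below its plate's average and above zero; inconclusive = below that plate limit but binding exactly zero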;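 also: hits lower antibody fragment binding to DSG3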
ADAM10 inh: inhibits human ADAM10. AID 720582. inhibition, % at 7 µM. O14672. 0.62% of 370,000 active. recombinant ADAM10, EDANS/DABCYL FRET peptide cleavage, 3 h;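 active = inhibition above a per-campaign cutoff equal to the mean of compounds falling between control-based bounds plus 3 SD, cut at about 20% in these data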;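 also: 0% = DMSO wells while the 100% control is not disclosed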
KLK7 zymogen act: activates the human kallikrein-7 zymogen; P49862; purified proKLK7, EDANS-DABCYL substrate fluorescence; 100% is mature enzyme control, 0% vehicle; activation, % at 7 µM; 0.9% of 370,000 active;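 active = activation above the mean of all tested compounds plus 3 SD, computed per campaign excluding outliers beyond control limits, cut at about 13% in these data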
Target sequence (P49862 whole entry, looked up): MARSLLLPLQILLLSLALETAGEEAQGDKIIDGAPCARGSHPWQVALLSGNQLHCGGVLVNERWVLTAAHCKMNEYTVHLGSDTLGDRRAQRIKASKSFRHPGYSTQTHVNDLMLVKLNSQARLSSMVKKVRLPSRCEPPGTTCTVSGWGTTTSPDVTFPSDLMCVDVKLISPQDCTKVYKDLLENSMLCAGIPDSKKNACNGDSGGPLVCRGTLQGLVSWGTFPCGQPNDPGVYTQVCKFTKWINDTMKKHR
Rh123 counter: membrane potential counter-screen of mitochondrial pore inhibitors; shares compounds with MPTP inh; isolated mitochondria, Rhodamine 123 fluorescence; inhibition, % at 10 µM; 78% of 5,000 active; AID 624504; in the data active = inhibition above about 22%;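 also: 0% = DMSO vehicle and 100% = positive control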
MPTP abs DR: MPTP inhibition, dose response swelling confirmation; IC50, µM; isolated mitochondria swelling, absorbance; shares compounds with MPTP inh; 58% of 780 active; in the data active = IC50 below about 20 µM
MPTP cs DR: active in counter-screen for permeability transition pore inhibitors | IC50, µM | 49% of 780 active | isolated mitochondria counterscreen, fluorescence read-out | shares compounds with MPTP inh; in the data active = IC50 below about 80 µM
Starred values were filed as active, the others as inactive; i = inactive; u = inconclusive; x = no result given; + = active, no number.

SMILES	MPTP inh	ADAM17 inh	rCAG binder	DSG3 Ab inh	ADAM10 inh	KLK7 zymogen act	Rh123 counter	others
c1ccc(CNCCCNCCCCNCCCNCc2ccccc2)cc1	84*	-3	4	92	-4	0	-2	MPTP abs DR=1.4*;MPTP cs DR=>80
COC(=O)[C@]12C[C@H](CC(=O)N3CCN(C(=O)c4ccco4)CC3)C(=O)N(Cc3ccc4c(c3)OCO4)C1=C[C@H](C(C)C)O[C@@H]2C1CC1	x	-7	6	x	-8	0	x
Fc1ccc(NC(=S)N2CCN(c3cccc(C(F)(F)F)c3)CC2)cc1	101*	1	0	x	-2	-1	75*
Cc1ccc(-n2c(SCC(=O)Nc3ccc(OCc4ccccc4)cc3)nnc2-c2ccco2)cc1	x	0	7	x	-3	0	x
FC(F)(F)c1cccc(NC(=S)NCc2ccccc2)c1	106*	0	2	99	14	0	115*
CCOc1ccc2nc(N3C(=O)/C(=C/c4ccccc4)NC3=S)sc2c1	84*	2	5	105	2	0	15
Cc1ccccc1-c1cc2nc(NCCc3ccncc3)n(C)c(=O)c2s1	-1	-2	2	x	-6	-1	x
CC(=O)c1ccccc1NC(=O)COC(=O)c1cc(C)oc1C	-2	-2	3	103	-7	0	x
Cc1cc(C(=O)Nc2ccc(N3CCOCC3)cc2)c2ccccc2n1	0	4	6	x	3	1	x
CCn1cc(C(=O)NC2CCCc3c2cnn3-c2cccc(C)c2C)cn1 (stereo not drawn)	87*	0	-6	x	-3	0	104*
CCOC(=O)[C@]12CCCCC/C=C\1N(Cc1ccc(OC)cc1)C(=O)[C@H]2CC(=O)NCCc1ccccc1OC	x	3	4	x	5	0	x
Cc1cc(C)n2nc(SCC(=O)c3cc(C)n(-c4cc(C)on4)c3C)nc2n1	81*	0	6	120	-6	0	62*
CCOc1cc(NC(=O)C2CC2)c(OCC)cc1NC(=O)c1cccc(F)c1	106*	-4	-1	93	-6	0	0	MPTP abs DR=>100;MPTP cs DR=>80
COc1ccc(CC(=O)Nc2cc(Cl)ccc2C(=O)O)cc1	0	2	9	x	1	0	x
Cc1ccc(SC/C(O)=C(\C#N)c2nc3ccccc3s2)cc1	94*	-4	17	101	8	0	91*
CN1CCCCC(NC(=O)c2ccc(Cl)cc2Cl)C1=O (stereo not drawn)	x	1	2	x	2	1	x
O=C(c1ccccc1)c1ccc(OCCOCCN2CCN(Cc3ccccc3)CC2)cc1	84*	0	-9	127	5	0	10	MPTP abs DR=18*;MPTP cs DR=27*
CC(C)(C)c1ccc(Oc2cccc(C3CC(=O)C(C4NCCc5ccccc54)C(=O)C3n3cncn3)c2)cc1 (stereo not drawn)	1	0	9	x	6	0	x
C(=C\c1ccccc1)/CN1CCN(c2ncnc3c2oc2ccccc23)CC1	95*	2	2	106	0	0	94*
O=C(Nc1cccc(S(=O)(=O)NCc2ccco2)c1)c1cccc(Cl)c1	5	2	4	103	6	0	x
Cc1cc2nc(-c3ccc(Cl)cc3)c(CC3CCCCC3)n2c(C)c1Br	2	-2	3	x	1	1	x
COc1cc(/C=N/NS(=O)(=O)c2ccc(C)c([N+](=O)[O-])c2)cc([N+](=O)[O-])c1O	3	-1	11	95	1	-1	x
COC(=O)c1ccc(C)c(NC(=S)NCc2ccc(Cl)cc2)c1	26	1	2	100	3	-1	x
O=C(Nc1ccccc1O)C(c1ccccc1)c1ccccc1	83*	-1	5	88	15	-1	83*
CC(=O)Nc1ccc(S(=O)(=O)NCc2cc(=O)n(C)c(=O)n2C)cc1	0	-4	-1	93	-10	0	x
SMILES	MPTP inh	ADAM17 inh	rCAG binder	DSG3 Ab inh	ADAM10 inh	KLK7 zymogen act	Rh123 counter	others
O=S(=O)(c1sccc1Br)n1c(CN2CCOCC2)nc2ccccc21	x	-2	3	x	-3	-1	x
NC(=O)CSc1nnc(-c2ccco2)n1-c1ccccc1	0	0	-3	102	8	-1	x
COCCNCCCCOc1ccccc1-c1ccccc1	1	4	33	89	4	1	x
CCOc1cc2[nH]c(=S)n(CCOC)c(=O)c2cc1OCC	13	-1	-4	97	3	0	x
CN(C)S(=O)(=O)c1cccc(NC(=S)Nc2cc(Cl)cc(Cl)c2)c1	88*	-5	9	104	4	0	93*
Cc1cccc(OCC(=O)Nc2ccncc2)c1C	82*	-1	-1	127	7	0	87*
CN1CCc2c(sc3nc(SCC(N)=O)n(-c4ccc(Cl)cc4)c(=O)c23)C1	0	-56	14	101	-131	-5	x
Nc1nc2ccccc2cc1C(=O)NCCCCc1ccccc1	94*	x	x	x	x	x	104*
COCCCNCCOCCOc1ccc(Cl)cc1C(C)(C)C	61*	-2	-5	99	-3	-1	-15	MPTP abs DR=4.3*;MPTP cs DR=>80
CCCCCn1cc(CCC(=O)Nc2ccc(N(C)c3ccccn3)cc2)c2ccccc21	x	2	12	x	-11	-4	x
O=C(NCc1ccco1)C1CCCN(S(=O)(=O)c2ccc(F)cc2)C1 (stereo not drawn)	x	3	4	x	10	0	x
O=C(/C=C/c1ccc(O)c(O)c1)c1ccccc1O	73*	-1	14	97	7	0	63*
c1ccc2nc(-c3ccc(N4CCOCC4)cc3)ccc2c1	4	-12	-2	100	-59	1	x
CCCCCCCC(=O)N1c2ccccc2NC(=O)C1CC(=O)Nc1ccc(C(=O)O)cc1 (stereo not drawn)	1	-7	30	94	2	0	x
COC(=O)c1ccccc1OCCCOc1ccc(C=O)cc1OC	58*	-4	-8	104	-6	0	-8	MPTP abs DR=11*;MPTP cs DR=>80
O=[N+]([O-])c1ccc(O)c(C2CCCCC2)c1	88*	-1	2	106	10	0	102*
O=C1c2[nH]nc(-c3ccccc3O)c2C(c2ccc(F)cc2)N1Cc1ccco1 (stereo not drawn)	31	7	12	x	10	0	x
Cn1c(=N)n(CC(O)c2cccc3ccccc23)c2ccccc21 (stereo not drawn)	90*	-7	11	98	-4	0	5	MPTP abs DR=3.4*;MPTP cs DR=37*
COC(=O)N(C)C[C@@H]1OCc2ccccc2-c2c(n(C)c3ccccc23)C(=O)N([C@H](C)CO)C[C@@H]1C	0	4	-1	x	1	0	x
CC(=O)C1CCC2C3CC=C4CC(SC(=N)N)CCC4(C)C3CCC12C (stereo not drawn)	80*	0	18	106	-16	0	24*
